IL-1B inflam inh = inflammasome signaling inhibition, IL-1 beta readout; THP-1 LPS/ATP IL-1B secretion, AlphaLISA, 16 h; stronger effect = lower value; activity change, % at 57.5 µM; hit rate 4.7% among 360,000; in the data active means activity change below about -50%; inconclusive means mostly about -30% to -49%
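THP-1 cells pretreated 1 hr with compounds (up to 57.5 uM final), then stimulated with LPS (250 ng/mL final) plus ATP (1.25 mM final); secreted IL-1B measured by AlphaLISA after 16 hr, decreased signal indicating inhibition.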
HT1080NT lethal = kills 2HG-producing HT-1080-NT fibrosarcoma cells. hit rate 1.6% among 360,000. Potency, µM (top dose mostly 46.1 µM), hits mostly cytotoxic. HT-1080-NT fibrosarcoma viability, CellTiter-Glo ATP luminescence, 48 h;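 further: NT is the 2HG producing partner of a matched IDH1 knockdown line; nearly all actives have a fitted effect of over 55% in size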
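HT-1080-NT fibrosarcoma cells (2HG-overproducing), 750 cells/well in RPMI with 5% FBS, dosed after 2 h and incubated 48 h at 37C. CellTiter-Glo luminescence normalized to DMSO and no-cell wells; concentration-response curves fitted and classed.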
KB-3-1 cytotox = kills parental KB-3-1 adenocarcinoma cells | KB-3-1 viability, CellTiter-Glo ATP luminescence, 72 h | Potency, µM (highest dose often 46.1 µM), usual class: cytotoxic | hit rate 1.4% among 400,000; further: nearly all actives have a fitted effect of over 60% in size
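KB-3-1 cells, DMEM (no phenol red) + 10% FBS; compound by pin transfer, 72 h, 37 °C. Readout: CellTiter-Glo luminescence after 10 min. Data normalized, curve-fitted.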
KB-V1 MDR tox = KB-V1 MDR subline cytotoxicity; KB-V1 MDR cells viability, CellTiter-Glo, 72 h; Potency, µM (titrated, usually from 46.1 µM), actives largely listed as cytotoxic; hit rate 3.4% among 400,000; further: nearly all actives have a fitted effect of over 60% in size
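KB-V1, DMEM (no phenol red) + 10% FBS; cpd pin-transferred, titration series; 72 h, 37 degrees C; CellTiter-Glo, luminescence. Data normalized, curve-fit.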
HT1080 IDH1KD tx = kills HT-1080 cells with IDH1 knockdown; Potency, µM (titrated, usually from 46.1 µM), usual class: cytotoxic; HT-1080 IDH1 knockdown viability, ATP luminescence, 48 h; hit rate 2% among 360,000
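Using the IDH1-knockdown HT-1080 line run in the same batch and compound series as the NT line, viability after 48 h at 37 °C was determined by CellTiter-Glo luminescence and expressed as % activity.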
Of the large screens only hits and unclear results are named; the others gave an inactive call. In the library only some 8.8% were active in any assay of this set; here they are far more common. Unless noted, the call rests on the fitted dose curve; in most records, active means well fitted curve in the direction sought with a large enough effect; inconclusive means small, poorly fitted or top-dose-only effect, or another doubt; inactive means no such curve, though single readings can be large; an effect the other way counts as inactive or inconclusive.

O=C(Nc1cccc(C(F)(F)F)c1)C1CCCN(c2ncccn2)C1 (configuration not stated)	KB-V1 MDR tox 16.4µM
CCCCc1c(Cc2cccc(F)c2)ncn1CCc1ccccc1OC	HT1080NT lethal 16.4µM, KB-3-1 cytotox inconclusive, KB-V1 MDR tox inconclusive, HT1080 IDH1KD tx inconclusive
Nc1ccc(NC(=O)c2cc(Cl)ccc2O)c(Cl)c1	none (no result: IL-1B inflam inh, HT1080NT lethal, HT1080 IDH1KD tx)
O=C(c1cccs1)N1C[C@@H](O)[C@H](n2cc(-c3ccc(F)cc3)nn2)C[C@@H]1c1ccccc1	KB-3-1 cytotox inconclusive
CC(C)OC(=O)c1ccc(NCc2cc(O)ccc2O)cc1	IL-1B inflam inh -100.5, HT1080NT lethal 20.6µM, KB-3-1 cytotox inconclusive, KB-V1 MDR tox inconclusive, HT1080 IDH1KD tx 18.4µM
COc1ccccc1N1CCN(C(=O)c2[nH]c(C(F)(F)F)nc2-c2ccccc2)CC1	HT1080NT lethal 1.3µM, KB-3-1 cytotox 5.8µM, KB-V1 MDR tox inconclusive, HT1080 IDH1KD tx 0.82µM
CCN(c1ccccc1)S(=O)(=O)c1ccc(OC)c(NC(=O)Cc2ccccc2OC)c1	KB-3-1 cytotox inconclusive
COc1ccccc1N(CC(O)Cn1ccnc1C)S(=O)(=O)c1ccccc1 (configuration not stated)	none
COc1ccc(CNCC(O)(c2ccccc2)c2ccccc2)cc1	IL-1B inflam inh -78
CC(C)NC(=S)Nc1c(N)[nH]c(=O)[nH]c1=O	none
O=C(O)CCc1ccc(-c2ccccc2)n1-c1cccc(Br)c1	none (no result: IL-1B inflam inh, HT1080NT lethal, HT1080 IDH1KD tx)
COc1ccc(CCNC(=O)C(=O)NCC2CCCN2S(=O)(=O)c2ccc(OC)cc2)cc1 (configuration not stated)	KB-V1 MDR tox inconclusive
Cc1ccc(N(Cc2ccccc2)C(=O)c2cc(S(=O)(=O)N3CCOCC3)ccc2F)cc1	KB-V1 MDR tox 9.2µM
CCN1CCN(Cc2ccc(NC(=O)c3cc(NC(=O)c4cnn(-c5ccccc5)c4N)cc(OC)c3)cc2C(F)(F)F)CC1	HT1080NT lethal inconclusive, HT1080 IDH1KD tx 18µM
O=C(CSc1nc2c(sc3ccccc32)c(=O)n1CCCN1CCCC1)NCc1ccco1	IL-1B inflam inh -70, HT1080NT lethal inconclusive, HT1080 IDH1KD tx inconclusive
CC(C)c1nnc(NC(=O)Cc2ccccc2[N+](=O)[O-])s1	KB-V1 MDR tox 23.1µM
O=C(NC1CCCCCCC1)C1c2ccccc2C(=O)N1Cc1cccs1 (configuration not stated)	none
COc1ccnc(CSC(N)=Nc2ccc(F)cc2)c1	IL-1B inflam inh -99, KB-3-1 cytotox inconclusive, KB-V1 MDR tox inconclusive
CCc1c(-c2cccc(OC)c2)ncn1Cc1cccc(-c2ccccc2)c1	HT1080NT lethal 7.3µM, KB-3-1 cytotox inconclusive, KB-V1 MDR tox inconclusive, HT1080 IDH1KD tx inconclusive
CCN(CC)S(=O)(=O)c1ccc(OC(C)C)c(NC(=O)C2=COCCO2)c1	KB-V1 MDR tox 7.3µM
COc1ccc(-c2[nH]c3ccccc3c2SCCNC(=O)c2cc3ccccc3oc2=O)cc1	HT1080 IDH1KD tx inconclusive
CC1(C(=O)Nc2ccc3c(c2)OCCO3)CCN1Cc1ccc(-c2ccccn2)cc1 (configuration not stated)	KB-V1 MDR tox inconclusive
O=C(CCOc1ccccc1)N1CCN(S(=O)(=O)c2ccccc2F)CC1	KB-V1 MDR tox 20.6µM
Cc1ccc(C2=NN(CC(=O)NCCc3ccccc3)C(=O)CC2)cc1	none (no result: IL-1B inflam inh, HT1080NT lethal, HT1080 IDH1KD tx)
CC(C)c1ccc(C(=O)NC(=S)NCc2cccnc2)cc1	KB-3-1 cytotox inconclusive, KB-V1 MDR tox 2.9µM
COc1cc(NC(=O)CCc2c(C)noc2C)c(Cl)cc1C(=O)O	none
COc1ccc(C(C)NCCC(c2ccc(OC(C)C)cc2)c2ccccc2OC)cc1 (configuration not stated)	IL-1B inflam inh -98, HT1080NT lethal 15µM, KB-3-1 cytotox 21µM, KB-V1 MDR tox 16µM, HT1080 IDH1KD tx inconclusive
COCCNC(=O)c1ccc(-c2nc(CN3CCc4ccccc43)c(C)o2)cc1	KB-3-1 cytotox inconclusive, KB-V1 MDR tox 10µM (no result: IL-1B inflam inh, HT1080NT lethal, HT1080 IDH1KD tx)
CCCC(=O)N1CCN(c2ccc(NC(=O)c3cc4ccccc4o3)cc2)CC1	IL-1B inflam inh -55.8
Cc1cccc(C)c1N/C=C/c1onc(C)c1[N+](=O)[O-]	none
O=C(CCCCl)Nc1c2c(nn1-c1ccccc1)CSC2	KB-V1 MDR tox inconclusive
CCNC(=O)C1CCCN1S(=O)(=O)c1ccc2ccccc2c1 (configuration not stated)	KB-3-1 cytotox inconclusive
Cc1n[nH]c(C)c1N1C(=O)c2cccc3c(N4CCCCCC4)ccc(c23)C1=O	KB-V1 MDR tox 21µM
CCOC(=O)c1c(Nc2ccc(C)c(C)c2)nnc(-c2ccccc2)c1-c1ccccc1	none (no result: IL-1B inflam inh, HT1080NT lethal, HT1080 IDH1KD tx)
NC(=O)CN1C(=O)C2(SCC(=O)N2c2cccc(F)c2)c2ccccc21 (configuration not stated)	none (no result: IL-1B inflam inh, HT1080NT lethal, HT1080 IDH1KD tx)
CC(C)Cn1c(O)c(N=NC(=O)c2cccc(S(=O)(=O)N3CCCCC3)c2)c2ccccc21	IL-1B inflam inh inconclusive, KB-3-1 cytotox inconclusive, KB-V1 MDR tox 2.06µM
CCNC(=O)C1CCCN(C(=O)c2ccc3c(c2)CCO3)CC1 (configuration not stated)	none
Cc1ccc(C(=O)/C=C/c2ccccc2)o1	IL-1B inflam inh inconclusive, KB-3-1 cytotox inconclusive, KB-V1 MDR tox inconclusive
O=C(NC1CCN(Cc2ccccc2)CC1)c1cccc(NS(=O)(=O)c2ccc(Br)cc2)c1	IL-1B inflam inh inconclusive, KB-3-1 cytotox inconclusive
Cc1cc2cc(CN(CCN(C)C)C(=S)NCc3ccco3)c(=O)[nH]c2cc1C	IL-1B inflam inh -79.8, HT1080NT lethal inconclusive, HT1080 IDH1KD tx inconclusive
CCOC(=O)c1ccc(NC(=O)C2=C(C)C(=O)OC23CCCCCC3)cc1	none (no result: IL-1B inflam inh, HT1080NT lethal, HT1080 IDH1KD tx)
COc1ccc(C(=O)O/N=C2\C(=O)N(C)c3ccccc32)cc1	none
CCOC(=O)c1ccc(NC(=O)CN(C)S(=O)(=O)c2ccc(Br)s2)cc1	IL-1B inflam inh -72
Cc1ccc(-c2c(C)n3c4c(=O)n(C)c(=O)n(C)c4nc3n2CCCO)cc1	KB-3-1 cytotox inconclusive, KB-V1 MDR tox 6.5µM (no result: IL-1B inflam inh, HT1080NT lethal, HT1080 IDH1KD tx)
Cc1c(CCC(=O)NCCCn2ccnc2)c(=O)oc2c(C)c3occ(C(C)(C)C)c3cc12	IL-1B inflam inh -97, HT1080NT lethal inconclusive, HT1080 IDH1KD tx 18µM

Assay outcomes deposited in PubChem by National Center for Advancing Translational Sciences (NCATS).
